Experimental findings from the supplement of paper PMC11577813, “Eurasian spruce bark beetle detects lanierone using a highly expressed specialist odorant receptor, present in several functional sensillum types” (BMC Biology, 2024) are described below.

± gives the standard deviation of the averaged measurements.

The test concerns ipsdienol A-neuron OSN class. Put plainly: net action potential response of A-neuron (blank-subtracted) (spikes/s (Hz)); higher = stronger excitation. The note with it: 10 µg on filter paper; neuron: A neuron (large spike amplitude). Here is the method: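 Single sensillum recordings from antennal olfactory sensilla of live adult Ips typographus. Each compound was 10 µg in paraffin oil on filter paper, delivered as a 0.5 s puff. Net response = spikes in the first 0.5 s of response minus the 0.5 s pre-stimulus count, doubled to give Hz, with blank response subtracted. Values are for the large-spike A-neuron class of each of seven sensillum types that co-house the lanierone B-neuron; N = 1-4 sensilla, averaged.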
Turning to `CC1(C)C2CC=C(CO)C1C2` (racemic) [(±)-Myrtenol], the “net action potential response” value was determined as 0.667 ± 3.1. For `CCC/C=C/CO` the value was -1.33 ± 1.1; for `C=Cc1ccc(OC)cc1` [4-Vinyl anisole], 2 ± 6. For `CC1=CCC2C(C1)C2(C)C` (single isomer, unassigned; (+)) [(+)-3-Carene] the value was 2.67 ± 5.8; for `CC(=O)OCCC(C)C` [3-Methylbutyl acetate], 0 ± 6.9; for `C=C(C)C1CC=C(C)C(=O)C1` (racemic) [(±)-Carvone], 0 ± 3.5. For `CC1=CC(C)(C)C=C(O)C1=O` [Lanierone] the value was -3.33 ± 6.4; for `COc1ccc(C)cc1OC` [3,4-Dimethoxytoluene], 0.667 ± 1.1. In the case of `CCCCCCO` [1-Hexanol], the “net action potential response” value was -5.33 ± 5.8. For `CC/C=C/CCO` the value was 0.667 ± 3.1; for `CC(=O)OCCc1ccccc1` [2-Phenethyl acetate], -3.33 ± 4.2.

As for `C=C1CCC2CC1C2(C)C` (stereo not drawn) [(-)-β-Pinene], the “net action potential response” value was 2.67 ± 1.1.

As for `CCC/C=C\CO`, the “net action potential response” value came to 0.667 ± 3.1. Regarding `CC(C)=CCC/C(C)=C/C=O` [Citral (E/Z mix)], the “net action potential response” value is 1.33 ± 1.1. With `C=Cc1ccccc1` [Styrene] the figure was 0 ± 2.

For `C=C1[C@@H]2CC[C@@H](C2)C1(C)C` (racemic) [(±)-Camphene], the “net action potential response” value worked out at 0 ± 2. For `CCc1ccc(O)c(OC)c1` [4-Ethylguaiacol] the value was 0 ± 8. For `CCC/C=C/C=O` [(E)-hex-2-enal] the value was -0.667 ± 1.1; for `CC(=O)CC/C=C(\C)CCC=C(C)C` [Geranylacetone], 2.67 ± 4.6. With `c1ccc2c(c1)CCO2` [2,3-Dihydrobenzofuran] the figure was 4 ± 7.2; with `CC1=CCC(=C(C)C)CC1` [Terpinolene], 1.33 ± 1.1. With `C=CC(O)CCCCC` (racemic) [(±)-1-Octen-3-ol], the “net action potential response” value is -0.667 ± 2.3.

Take `C=CC(C)(C)O` [2-Methyl-3-buten-2-ol]: the “net action potential response” value was 0 ± 4. With `CC[C@H]1O[C@]2(C)CCC[C@H]1O2` (racemic) [(±)-exo-Brevicomin] the figure was -2.67 ± 5; with `C=C(C)[C@@H]1CC=C(C)CC1` [(-)-Limonene], 5.33 ± 1.1. For `CC1=CC(=O)[C@@H]2C[C@H]1C2(C)C` [(-)-Verbenone] the value was 2 ± 2; for `CC(=O)OC/C=C(\C)CCC=C(C)C` [Geranyl acetate], 2; for `CC(C)CCO` [3-Methyl-1-butanol], 0.667 ± 4.2.

Consider `CC1=CCC(C(C)C)=CC1` [γ-Terpinene], for which the “net action potential response” value was determined as 2 ± 8.7. As to `C=CC(=C)CC(O)C=C(C)C` (racemic) [(±)-Ipsdienol], the “net action potential response” value is 116 ± 12. For `CCC1CCC2(CCCO2)O1` (racemic) [(±)-Chalcogran] the value was 1.33 ± 2.3; for `COc1ccccc1` [Anisole], 2.67 ± 1.1; for `Cc1ccc(C(C)C)cc1` [p-Cymene], 2 ± 3.5. With `CCCCCC(O)CC` (racemic) [(±)-3-Octanol] the figure was -0.667 ± 5; with `CC12CCC(CC1)C(C)(C)O2` [1,8-Cineole], 0 ± 5.3. With `C=CC(=C)CCC=C(C)C` [Myrcene] the figure was -2 ± 3.5. Consider `CC/C=C\CCO`, for which the “net action potential response” value was determined as 0 ± 2.

Regarding `CC1=CCC2CC1C2(C)C` (stereo not drawn) [(-)-α-Pinene], the “net action potential response” value is 1.33 ± 2.3.

Turning to `CCC(C)CO` (racemic) [(±)-2-Methyl-1-butanol], the “net action potential response” value is 3.33 ± 1.1.

As to `CC(=O)c1ccccc1` [Acetophenone], the “net action potential response” value is -4 ± 5.3.
